Experimental data taken from PubChem BioAssay (EPA / NIEHS).
Active and inactive are the calls of the source. Rule for the calls: active = hit-call score of the fitted dose curve at least 0.9, where 1 is the maximum; inactive = score below 0.9.

Experiments:
[1] = target: Transcription factor E2F1 (Homo sapiens) (UniProt Q01094); assay: ATG_E2F_CIS: Attagene CIS-FACTORIAL HepG2 Assay for human E2F Transcription Factor 1 (AID 2282935); settings: HepG2 Attagene cis-reporter, E2F reporter RNA transcripts; actives raise or lower the signal
Procedure, shortened: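 Measures reporter transcript levels via RT-PCR with capillary electrophoresis detection in HepG2 cells harboring cis-regulated reporter units; 24 h post-dose; bidirectional curve fitting with DMSO as baseline.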

[2] = ATG_E_Box_CIS: Attagene CIS-FACTORIAL HepG2 Assay for human Enhancer Box (E-box) (AID 2282936); settings: HepG2 E-box cis-reporter transcription, actives raise or lower the signal
Procedure, shortened: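 First, HepG2 cells receive multiple cis-regulated reporter constructs by transient transfection. Next, chemicals are applied for 24 h. Finally, reporter mRNA is quantified via RT-PCR and capillary electrophoresis, with DMSO as baseline.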

[3] = ATG_M_61_CIS: Attagene CIS-FACTORIAL HepG2 Assay for M61 Transcription Factor (Internal Marker) (AID 2282937); settings: HepG2 Attagene CIS-FACTORIAL M61 internal marker reporter; actives raise or lower the signal
Procedure, shortened: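 Transfect HepG2 with MRTUs; dose 24 h; isolate RNA; reverse-transcribe with DNase I treatment; PCR-amplify, FAM-label and cut with HpaI for 2 h at 37 C; resolve by CE. Bidirectional fitting against DMSO.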

[4] = ATG_EGR_CIS: Attagene CIS-FACTORIAL HepG2 Assay for human Early Growth Response 1 (EGR1) (AID 2282938); settings: HepG2 Attagene CIS-FACTORIAL EGR reporter mRNA; actives raise or lower the signal
Procedure, shortened: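 After a 24 h treatment of transiently transfected HepG2 cells, total RNA was reverse-transcribed and reporter sequences PCR-amplified, labelled and run on capillary electrophoresis. Reporters sit under cis-regulatory promoters sensing endogenous factors.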

[5] = ATG_M_19_CIS: Attagene CIS-FACTORIAL HepG2 Assay for M19 Transcription Factor (Internal Marker) (AID 2282939); settings: HepG2 Attagene CIS-FACTORIAL M19 internal marker reporter; actives raise or lower the signal
Procedure, shortened: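 Signals come from fluorescence of labelled reporter-specific PCR fragments resolved by capillary electrophoresis, following 24 h treatment of HepG2 cells transfected with cis-promoter reporter units; activity was fitted in both directions relative to DMSO.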

[6] = ATG_ERE_CIS: Attagene CIS-FACTORIAL HepG2 Assay for Estrogen Response Element (ERE) (AID 2282940); settings: HepG2 ERE cis-reporter, Attagene RNA transcript; actives raise or lower the signal
Procedure, shortened: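 Fluorescence of capillary-separated, FAM-labelled reporter cDNA fragments indicates reporter mRNA levels in HepG2 cells exposed to chemicals for 24 h. Transient transfection with cis-regulated units; data fitted in both directions against DMSO.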

[7] = target: Hepatocyte nuclear factor 3-beta (Homo sapiens) (UniProt Q9Y261); assay: ATG_FoxA2_CIS: Attagene CIS-FACTORIAL HepG2 Assay for human Forkhead box A2 (FOXA2) (AID 2282942); settings: HepG2 cis-reporter transcription factor activity, 24 h; actives raise or lower the signal
Procedure, shortened: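 24 h dosing of HepG2 bearing cis-reporter constructs; mRNA readout by RT-PCR/CE fluorescence; bidirectional fit, DMSO baseline.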

[8] = ATG_GATA_CIS: Attagene CIS-FACTORIAL HepG2 Assay for human GATA Binding Protein (AID 2282944); settings: HepG2 GATA cis-element reporter, Attagene multiplex mRNA; actives raise or lower the signal
Procedure, shortened: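 After transfecting HepG2 cells with multiple cis-regulated reporter units, chemicals are dosed for 24 h; isolated RNA undergoes RT-PCR and fluorescent labeling before capillary electrophoresis, with activity expressed against DMSO.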

[9] = ATG_GLI_CIS: Attagene CIS-FACTORIAL HepG2 Assay for human Zinc Finger Protein GLI1 (AID 2282945); settings: HepG2, Attagene cis-factorial reporter mRNA, GLI element; actives raise or lower the signal
Procedure, shortened: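 Transiently transfected HepG2 cells report endogenous transcription factor activity via cis-element-driven reporter units. After 24 h compound exposure, reporter mRNA was measured by RT-PCR with capillary electrophoresis; bidirectional fitting against DMSO baseline.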

[10] = ATG_ISRE_CIS: Attagene CIS-FACTORIAL HepG2 Assay for human Interferon Regulatory Factor 1 (IRF1) binding to an Interferon-Stimulated Response Element (ISRE) (AID 2282948); settings: HepG2 ISRE cis-reporter (Attagene), mRNA transcription readout; actives raise or lower the signal
Procedure, shortened: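 HepG2 cells transiently transfected with multiplexed cis-promoter reporter units; after 24 h compound exposure, reporter mRNA quantified by RT-PCR, FAM labelling, HpaI digestion and capillary electrophoresis. Bidirectional fit versus DMSO baseline.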

[11] = ATG_M_32_CIS: Attagene CIS-FACTORIAL HepG2 Assay for M32 Transcription Factor (Internal Marker) (AID 2282949); settings: HepG2 Attagene cis-factorial M32 reporter, mRNA; actives raise or lower the signal;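 note: background control marker of the multiplexed CIS panel rather than a real target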
Procedure, shortened: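 Internal background marker read-out: RT-PCR/capillary electrophoresis fluorescence of reporter transcripts from transiently transfected HepG2 cells after 24 h chemical exposure. Activity fitted bidirectionally relative to DMSO negative control.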

[12] = ATG_M_06_CIS: Attagene CIS-FACTORIAL HepG2 Assay for M06 Transcription Factor (Internal Marker) (AID 2282950); settings: HepG2 Attagene CIS-FACTORIAL M06 internal marker reporter; actives raise or lower the signal
Procedure, shortened: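 HepG2 liver cells, 24 h exposure. Reporter transcripts from transfected cis-element constructs quantified by RT-PCR/capillary electrophoresis fluorescence. Bidirectional curve fit against DMSO.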

[13] = target: Hypoxia-inducible factor 1-alpha (Homo sapiens) (UniProt Q16665); assay: ATG_HIF1a_CIS: Attagene CIS-FACTORIAL HepG2 Assay for human Hypoxia Inducible Factor 1 (HIF1A) (AID 2282951); settings: HepG2 Attagene cis-factorial HIF1a reporter transcription; actives raise or lower the signal
Procedure, shortened: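 After 24 h chemical exposure of reporter-transfected HepG2 cells, reporter cDNA was PCR-amplified, labelled by 6-FAM primer extension (2 min 95 C, 20 s 68 C, 10 min 72 C), HpaI-cut (2 h, 37 C) and analysed by CE.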

[14] = target: Hepatocyte nuclear factor 6 (Homo sapiens) (UniProt Q9UBC0); assay: ATG_HNF6_CIS: Attagene CIS-FACTORIAL HepG2 Assay for human Hepatocyte Nuclear Factor 6 (HNF6) (AID 2282952); settings: HepG2 Attagene cis-factorial HNF6 reporter transcription; actives raise or lower the signal
Procedure, shortened: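 Reporter mRNA induction or loss in HepG2 after 24 h exposure; transient cis-MRTU transfection; fragments quantified by capillary electrophoresis; bidirectional analysis, DMSO as negative control.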

[15] = target: Heat shock factor protein 1 (Homo sapiens) (UniProt Q00613); assay: ATG_HSE_CIS: Attagene CIS-FACTORIAL HepG2 Assay for human Heat Shock Transcription Factor 1 (HSE) (AID 2282953); settings: HepG2 HSE cis-reporter, Attagene RNA transcription; actives raise or lower the signal
Procedure, shortened: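 Endogenous transcription factor activity captured via cis-promoter reporter units transfected into HepG2; treatment lasted 24 h. Fluorescence intensity of reporter fragments analysed with bidirectional curve fitting, DMSO baseline.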

[16] = ATG_MRE_CIS: Attagene CIS-FACTORIAL HepG2 Assay for human Metal Responsive Element (MRE) (AID 2282954); settings: HepG2 MRE cis-reporter transcription, Attagene multiplex; actives raise or lower the signal
Procedure, shortened: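 Fluorescent reporter fragments separated by capillary electrophoresis give mRNA induction for the MRE unit after 24 h treatment of transfected HepG2 cells. Endogenous transcription-factor activity is read; DMSO serves as negative control and baseline.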

[17] = ATG_GRE_CIS: Attagene CIS-FACTORIAL HepG2 Assay for human Glucocorticoid Response Elements (GRE) (AID 2282947); settings: HepG2 GRE cis-reporter, Attagene multiplex mRNA; actives raise or lower the signal
Procedure, shortened: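 Endogenous transcription factor activity is read through cis-element reporter constructs transiently transfected into HepG2 cells. After 24 h treatment, labelled RT-PCR products are resolved by capillary electrophoresis; DMSO sets baseline for bidirectional curve fitting.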

[18] = ATG_FoxO_CIS: Attagene CIS-FACTORIAL HepG2 Assay for human Forkhead box O (FoxO) (AID 2282943); settings: HepG2 Attagene cis-reporter, FoxO element, mRNA; actives raise or lower the signal
Procedure, shortened: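 HepG2 cells transiently transfected with cis-element-driven reporter units report endogenous FoxO activity. After 24 h chemical exposure, reporter mRNA quantified by RT-PCR, fluorescent labeling, HpaI digestion and capillary electrophoresis; bidirectional fit versus DMSO.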

[19] = target: Bile acid receptor (Homo sapiens) (UniProt Q96RI1); assay: ATG_IR1_CIS: Attagene CIS-FACTORIAL HepG2 Assay for human Nuclear Receptor Subfamily 1 Group H Member 4 (NR1H4), IR1 submotif (AID 2282946); settings: IR1 reporter transcription, actives raise or lower the signal
Procedure, shortened: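 HepG2 cells transiently transfected with multiple cis-promoter-driven reporter units to measure endogenous transcription factor activity; 24 h exposure. Reporter mRNA read by RT-PCR, FAM labelling, HpaI digestion and capillary electrophoresis. Bidirectional fit versus DMSO.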

[20] = ATG_Ets_CIS: Attagene CIS-FACTORIAL HepG2 Assay for human Erythroblast Transformation Specific (ETS) (AID 2282941); settings: HepG2 ETS cis-reporter transcription, actives raise or lower the signal
Procedure, shortened: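 HepG2 cells transiently transfected with cis-promoter reporter transcription units were dosed for 24 h; reporter mRNA was measured by RT-PCR, 6-FAM primer extension, HpaI digestion and capillary electrophoresis, with bidirectional fitting against DMSO baseline.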

Measured: AC50

Sequence of Hepatocyte nuclear factor 3-beta (Homo sapiens) (Q9Y261 whole entry, looked up): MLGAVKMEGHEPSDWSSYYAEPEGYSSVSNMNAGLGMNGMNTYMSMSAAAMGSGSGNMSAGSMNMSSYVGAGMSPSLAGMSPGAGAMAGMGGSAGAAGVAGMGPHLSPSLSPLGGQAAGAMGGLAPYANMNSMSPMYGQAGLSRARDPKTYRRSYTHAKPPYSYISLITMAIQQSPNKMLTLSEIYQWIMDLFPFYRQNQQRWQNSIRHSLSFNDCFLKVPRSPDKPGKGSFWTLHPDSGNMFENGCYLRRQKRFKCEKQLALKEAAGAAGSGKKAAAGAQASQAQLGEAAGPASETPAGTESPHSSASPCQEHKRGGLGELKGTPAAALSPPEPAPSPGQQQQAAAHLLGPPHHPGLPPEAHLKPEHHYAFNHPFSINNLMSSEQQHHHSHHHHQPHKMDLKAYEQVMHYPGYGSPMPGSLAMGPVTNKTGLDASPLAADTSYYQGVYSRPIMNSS
Sequence of Bile acid receptor (Homo sapiens) (Q96RI1 whole entry, looked up): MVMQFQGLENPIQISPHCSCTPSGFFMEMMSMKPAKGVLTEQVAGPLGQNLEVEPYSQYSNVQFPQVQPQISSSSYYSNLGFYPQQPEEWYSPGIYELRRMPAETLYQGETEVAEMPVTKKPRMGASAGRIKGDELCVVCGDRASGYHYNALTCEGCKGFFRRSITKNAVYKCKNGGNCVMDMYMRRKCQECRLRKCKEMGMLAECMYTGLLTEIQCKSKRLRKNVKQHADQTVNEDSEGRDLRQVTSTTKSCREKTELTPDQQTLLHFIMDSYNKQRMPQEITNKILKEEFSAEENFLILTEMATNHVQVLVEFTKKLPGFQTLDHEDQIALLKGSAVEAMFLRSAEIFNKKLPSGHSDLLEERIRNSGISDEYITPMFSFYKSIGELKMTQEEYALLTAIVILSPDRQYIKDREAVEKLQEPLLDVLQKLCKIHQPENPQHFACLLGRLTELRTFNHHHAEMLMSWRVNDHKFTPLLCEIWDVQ
Sequence of Hepatocyte nuclear factor 6 (Homo sapiens) (Q9UBC0 whole entry, looked up, the tested form may be a part): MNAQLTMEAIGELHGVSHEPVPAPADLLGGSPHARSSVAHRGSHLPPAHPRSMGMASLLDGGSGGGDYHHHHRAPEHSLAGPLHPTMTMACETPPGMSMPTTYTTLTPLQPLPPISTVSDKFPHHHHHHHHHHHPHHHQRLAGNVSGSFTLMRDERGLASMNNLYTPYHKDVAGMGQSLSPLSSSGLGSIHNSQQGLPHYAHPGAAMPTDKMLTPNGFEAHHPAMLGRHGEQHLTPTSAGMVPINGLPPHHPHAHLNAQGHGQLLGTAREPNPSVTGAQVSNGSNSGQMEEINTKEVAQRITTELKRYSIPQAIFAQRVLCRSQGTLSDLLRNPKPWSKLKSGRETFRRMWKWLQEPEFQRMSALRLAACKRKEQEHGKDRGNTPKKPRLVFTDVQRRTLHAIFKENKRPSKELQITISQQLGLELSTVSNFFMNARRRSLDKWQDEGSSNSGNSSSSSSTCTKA
Sequence of Transcription factor E2F1 (Homo sapiens) (Q01094 whole entry, looked up): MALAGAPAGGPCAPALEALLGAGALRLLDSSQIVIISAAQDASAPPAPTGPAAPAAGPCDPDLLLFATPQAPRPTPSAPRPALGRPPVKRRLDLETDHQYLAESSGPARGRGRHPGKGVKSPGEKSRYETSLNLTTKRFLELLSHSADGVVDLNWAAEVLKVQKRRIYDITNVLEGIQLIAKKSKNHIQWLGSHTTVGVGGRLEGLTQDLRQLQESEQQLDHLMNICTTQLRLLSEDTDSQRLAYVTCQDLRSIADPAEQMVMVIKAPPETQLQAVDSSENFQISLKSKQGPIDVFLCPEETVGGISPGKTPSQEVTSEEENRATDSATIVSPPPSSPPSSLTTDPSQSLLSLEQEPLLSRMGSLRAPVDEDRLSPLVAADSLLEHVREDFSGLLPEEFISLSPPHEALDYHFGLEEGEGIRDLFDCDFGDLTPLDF
Sequence of Hypoxia-inducible factor 1-alpha (Homo sapiens) (Q16665 whole entry, looked up): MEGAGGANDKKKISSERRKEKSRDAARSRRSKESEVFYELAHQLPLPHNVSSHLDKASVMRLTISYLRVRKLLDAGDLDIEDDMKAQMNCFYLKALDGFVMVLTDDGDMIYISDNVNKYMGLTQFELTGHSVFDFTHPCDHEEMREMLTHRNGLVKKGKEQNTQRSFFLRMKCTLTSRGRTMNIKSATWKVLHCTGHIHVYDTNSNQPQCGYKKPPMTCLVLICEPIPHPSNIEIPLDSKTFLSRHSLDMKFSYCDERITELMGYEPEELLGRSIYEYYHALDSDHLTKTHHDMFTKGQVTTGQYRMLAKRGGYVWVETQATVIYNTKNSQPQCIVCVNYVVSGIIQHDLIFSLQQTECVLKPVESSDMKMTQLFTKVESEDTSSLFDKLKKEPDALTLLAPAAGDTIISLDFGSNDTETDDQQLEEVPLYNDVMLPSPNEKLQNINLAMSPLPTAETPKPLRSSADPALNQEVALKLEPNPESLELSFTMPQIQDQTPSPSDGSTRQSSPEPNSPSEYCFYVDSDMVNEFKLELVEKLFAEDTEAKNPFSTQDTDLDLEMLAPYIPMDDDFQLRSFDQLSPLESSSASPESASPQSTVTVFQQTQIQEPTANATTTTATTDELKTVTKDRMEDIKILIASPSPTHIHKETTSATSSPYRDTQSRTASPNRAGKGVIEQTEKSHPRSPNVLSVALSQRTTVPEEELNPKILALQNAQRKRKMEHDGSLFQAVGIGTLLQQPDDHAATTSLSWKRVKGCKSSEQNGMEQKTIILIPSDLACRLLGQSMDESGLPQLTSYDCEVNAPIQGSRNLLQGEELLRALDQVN
Sequence of Heat shock factor protein 1 (Homo sapiens) (Q00613 whole entry, looked up, the tested form may be a part): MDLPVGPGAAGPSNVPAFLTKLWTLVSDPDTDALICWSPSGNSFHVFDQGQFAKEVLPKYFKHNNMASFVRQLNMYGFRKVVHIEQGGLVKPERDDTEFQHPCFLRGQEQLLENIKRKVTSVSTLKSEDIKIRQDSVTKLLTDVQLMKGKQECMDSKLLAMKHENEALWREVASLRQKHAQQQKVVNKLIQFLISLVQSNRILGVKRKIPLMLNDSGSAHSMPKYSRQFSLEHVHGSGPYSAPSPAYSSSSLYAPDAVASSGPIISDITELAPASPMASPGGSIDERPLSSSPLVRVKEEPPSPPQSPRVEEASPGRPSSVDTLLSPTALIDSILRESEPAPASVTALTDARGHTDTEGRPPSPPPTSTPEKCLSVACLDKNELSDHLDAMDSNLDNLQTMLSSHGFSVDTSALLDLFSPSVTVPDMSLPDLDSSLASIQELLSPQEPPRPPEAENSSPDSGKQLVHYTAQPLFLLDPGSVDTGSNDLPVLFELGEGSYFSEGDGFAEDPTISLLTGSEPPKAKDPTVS

CN1CCCC1=O
inactive: [1] | [2] | [3] | [4] | [5] | [6] | [7] | [8] | [9] | [10] | [11] | [12] | [13] | [14] | [15] | [16]

CCCCCCCCCCCCCCCC
inactive: [1] | [2] | [3] | [4] | [5] | [6] | [7] | [8] | [9] | [17] | [10] | [11] | [12] | [13] | [14] | [16]

Cc1nc(-c2ccc3c(c2)CCN(CCC2CCC(NC(=O)/C=C/c4ccc(F)cc4)CC2)CC3)no1 (stereo not given)
inactive: [1] | [2] | [3] | [4] | [5] | [6] | [7] | [18] | [8] | [9] | [19] | [17] | [10] | [11] | [12] | [14] | [16]

FC(F)(F)C(F)(F)C(F)(F)C(F)(F)C(F)(F)C(F)(F)CCI
inactive: [1] | [2] | [3] | [4] | [5] | [6] | [7] | [18] | [8] | [9] | [19] | [10] | [11] | [12] | [13] | [14] | [16]

Cc1nc(C)nc(N2C[C@@H](C)N(c3ccnc([C@@H](C)O)n3)[C@@H](C)C2)n1
inactive: [1] | [2] | [3] | [4] | [5] | [6] | [7] | [8] | [9] | [19] | [17] | [10] | [11] | [12] | [14] | [16]

Clc1cc(Cl)c(Cl)cc1Cl
inactive: [1] | [2] | [3] | [4] | [5] | [6] | [7] | [8] | [9] | [17] | [10] | [11] | [12] | [14] | [16]

Oc1ccc2c(c1)OC[C@@H](N1CCC(O)(c3ccc(F)cc3)CC1)[C@H]2O
inactive: [1] | [3] | [5] | [6] | [20] | [7] | [18] | [8] | [9] | [17] | [10] | [11] | [12] | [13] | [14]
active: [4] 50 µM | [16] 57.2 µM

Cc1cc(=O)[nH]c(=S)[nH]1
inactive: [1] | [2] | [3] | [4] | [5] | [6] | [7] | [8] | [9] | [19] | [17] | [10] | [11] | [12] | [14] | [15] | [16]

C[Si]1(C)O[Si](C)(C)O[Si](C)(C)O[Si](C)(C)O1
active: [6] 27.2 µM
inactive: [1] | [2] | [3] | [4] | [5] | [7] | [8] | [9] | [19] | [10] | [11] | [12] | [14] | [15] | [16]

Cc1ccc(C(C)C)c(O)c1
inactive: [1] | [3] | [4] | [5] | [6] | [20] | [7] | [18] | [8] | [9] | [17] | [10] | [11] | [12] | [13] | [14] | [15] | [16]

Cc1cc(NC(=O)C(=O)O)cc(C)c1Oc1ccc(O)c2c1CCC2
inactive: [1] | [2] | [3] | [4] | [5] | [6] | [7] | [8] | [9] | [19] | [17] | [10] | [11] | [12] | [13] | [14] | [16]

CCCCCCCCCCC
inactive: [1] | [3] | [4] | [5] | [6] | [20] | [7] | [18] | [8] | [9] | [17] | [10] | [11] | [12] | [14] | [15] | [16]

Nc1ccccc1N
inactive: [1] | [2] | [3] | [5] | [6] | [7] | [8] | [9] | [17] | [10] | [11] | [12] | [14] | [15]
active: [4] 53.8 µM | [13] 41.3 µM | [16] 38.2 µM

C=CCOC(=O)c1ccccc1C(=O)OCC=C
active: [19] 25.9 µM
inactive: [1] | [2] | [3] | [4] | [5] | [6] | [7] | [18] | [8] | [9] | [10] | [11] | [12] | [14] | [16]

COc1ccc(C)cc1N
inactive: [1] | [3] | [4] | [5] | [6] | [20] | [7] | [18] | [8] | [9] | [17] | [10] | [11] | [12] | [13] | [14] | [15] | [16]
